Assay outcomes as filed in PubChem BioAssay.
Only some compounds are listed: those with a hit (about 4.6% of all), similar ones and a draw of the others.
NLRP3 yeast inh: blocks the NALP3 inflammasome reconstituted in yeast. AID 2825. 0.39% of 330,000 active. inhibition, % at 10 µM. Yeast reconstituted NLRP3/ASC/caspase-1, beta-gal luminescence, 24 h;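 active means inhibition of 50% or more; inactive means inhibition below 50%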;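 further: plate controls were induced DMSO wells for no effect and uninduced yeast grown without galactose for full effect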
PfHsp90 yeast 2: growth inhibition of yeast expressing Plasmodium Hsp90 | inhibition, % at 9.4 µM | AID 504621 | 0.32% of 310,000 active | S. cerevisiae expressing PfHsp90, BacTiter-Glo ATP, 48 h; yeast lacking PDR1 and PDR3 efflux regulators;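 active means every replicate shows inhibition above about 80%, whatever the replicate mean, limit read from the data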;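 further: 0% = DMSO neutral controls and 100% = 20 µM radicicol positive controls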
tim23-1 inh: growth inhibitors of tim23-1 mutant yeast; 1.3% of 330,000 active; inhibition, % at 20 µM; S. cerevisiae tim23-1 growth, BacTiter-Glo luminescence, 24 h;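 active means growth inhibition of the mutant yeast at or above 50%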;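 further: temperature-sensitive mutant grown at 25 °C; plate controls were DMSO-treated mutant yeast for no effect and medium wells lacking yeast for full effect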
TIM10 inh: TIM10 yeast growth inhibition. S. cerevisiae TIM10 strain growth, BacTiter-Glo luminescence, 24 h. inhibition, % at 10 µM. 1.4% of 330,000 active;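 active means inhibition of 40% or more at the single tested concentration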;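 further: wild-type TIM10 isogenic control strain grown at permissive 25 °C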
tim10-1 inh: growth inhibitors of tim10-1 mutant yeast. S. cerevisiae tim10-1 ts strain growth, BacTiter-Glo, 24 h. 2.2% of 330,000 active. AID 463190. inhibition, % at 20 µM;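 active means inhibition of at least 40%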;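 further: mutant grown at 25 °C; 0% = DMSO wells with yeast and 100% = wells holding no yeast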
SKKanGAS inh: inhibitors of SKKanGAS S. pyogenes growth in kanamycin (SK-promoter or general growth effect) | BacTiter-Glo, 6 h | inhibition, % at 7.5 µM | 1.3% of 300,000 active;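 active means mean replicate score, as percent of positive control median, at least 50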;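 further: strain carries kanamycin resistance gene driven by streptokinase promoter and grows in 40 µg/ml kanamycin; loss of luminescence reflects streptokinase promoter inhibition or plain growth inhibition; 0% = median of DMSO wells and 100% = positive control at its reference dose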
tim10-1 conf: tim10-1 yeast growth inhibition, confirmed; inhibition, % at 20 µM; 56% of 7,400 active; shares compounds with tim10-1 inh; S. cerevisiae tim10-1 ts strain growth, BacTiter-Glo, 24 h;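 active means inhibition of yeast growth at or above a set limit in either of two repeat tests at 20 µM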;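 further: tim10-1 mutant grown at permissive 25 °C to find synthetic lethal compounds; 0% = DMSO yeast wells and 100% = medium wells without yeast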
* = called active by the depositor; nt = not tested or not shown.

SMILES	NLRP3 yeast inh	PfHsp90 yeast 2	tim23-1 inh	TIM10 inh	tim10-1 inh	SKKanGAS inh	tim10-1 conf
COc1ccc(C(=O)CSc2nnc(CNc3ccc(C)cc3C)n2Cc2ccco2)cc1	10.6	-26.8	34.5	22.6	40.4*	22.4	23.9
Cc1nc(-c2cccnc2)sc1C(=O)Nc1cccc(C(F)(F)F)c1	5.9	-10.8	22.1	31.4	43.1*	-2.2	27.8
CC(=O)Nc1ccc(-c2nnn(CC(=O)c3ccc(F)cc3)n2)cc1Cl	2.5	12.2	-10.7	33.2	-34.1	-4.6	nt
O=C1CN(C(=O)COC(=O)c2c(F)cccc2Cl)c2ccccc2N1	6.8	7.4	9.7	11.8	1.5	nt	nt
CCOC(=O)N1CCN(C2=C(NS(=O)(=O)c3ccccc3)C(=O)c3ccccc3C2=O)CC1	15.3	-24.2	34.3	24.8	54.6*	28.5	15.2
COCc1cc(C)nc(SCC(=O)Nc2ccc3c(c2)n(C)c(=O)n3C)c1C#N	6.6	12.3	7.5	-2.2	-10.1	19.8	nt
c1ccc(-c2csc3ncnc(-n4cnc5ccccc54)c23)cc1	5.0	4.9	35.9	22.6	42.2*	-12.0	31.8*
COc1ccc(NC(=O)c2sc3nc(N4CCOCC4)c4c(c3c2N)CC(C(C)C)OC4)c(OC)c1 (configuration not stated)	15.3	-13.6	1.1	-5.4	42.6*	6.7	3.7
N/C(=N\OC(=O)c1ccc(F)cc1)c1cccc([N+](=O)[O-])c1	14.7	-7.8	28.1	25.3	47.9*	-7.7	63.0*
O=[N+]([O-])c1ccccc1N/N=C/c1c[nH]c2ccccc12	36.8	10.1	32.8	33.3	69.2*	12.2	56.8*
Cc1ccc(-n2c(CNc3cccc(Cl)c3)n[nH]c2=S)cc1	19.8	-12.7	19.6	18.2	25.3	-0.2	nt
COc1cccc(C(NC(C)=O)c2ccc3cccnc3c2O)c1 (configuration not stated)	32.8	13.2	43.0	-38.9	1.4	29.7	nt
O=C(COC(=O)c1cc(Cl)ccc1[N+](=O)[O-])Nc1cccc2ccccc12	12.4	-16.3	32.3	38.1	46.6*	8.1	33.5*
O=C1Nc2ccc(Br)cc2/C1=N\N=C\C1=C(N2CCOCC2)C(=C/c2ccccc2)/CC1	nt	21.8	nt	nt	nt	nt	nt
O=S(=O)(c1ccc(Cl)nc1)N1CCCCC1	19.0	-11.5	-2.2	2.8	4.6	-1.3	nt
CC[n+]1c(C)sc2c3ccsc3ccc21	23.3	11.2	12.2	10.1	37.6	2.8	nt
CN(C)c1ccc(/C=C2\N=C(C(C)(C)C)OC2=O)cc1	25.0	-10.8	7.1	16.8	9.0	-6.7	nt
O=C(NCc1cccc(Br)c1)C1CC2Cn3c(nc4ccccc43)C2N1c1ccccc1 (configuration not stated)	14.8	-11.5	4.9	3.0	0.3	1.8	nt
CN1CCCC2(CCCN(Cc3nc(Cc4cccc(C(F)(F)F)c4)no3)C2)C1 (configuration not stated)	9.1	2.0	19.8	-1.0	6.6	-1.4	nt
COc1cc(C(=O)N/N=C/c2coc3ccccc3c2=O)cc(OC)c1OC	2.7	31.5	33.0	9.4	20.1	-0.4	nt
COc1c(OC(C)=O)ccc(/C=C/c2ccc3cccc(OC)c3n2)c1[N+](=O)[O-]	16.9	-7.3	42.8	13.1	41.2*	6.3	27.7
Cc1ccc(-n2c(Cc3ccccc3)n[nH]c2=S)cc1	13.8	nt	5.2	7.6	40.4*	-1.7	20.5
Cc1ccc(NC(=O)c2ccc([N+](=O)[O-])o2)c(C)c1	17.7	-9.4	49.0	39.8	40.2*	2.1	53.0*
Cc1cccc(N2CCN(C(=O)c3ccc(CS(=O)Cc4ccc(Cl)cc4)o3)CC2)c1C (configuration not stated)	11.1	-37.5	37.7	24.0	54.2*	16.6	6.9
COc1ccc(OC)c2sc(N3CCN(C(=O)c4ccc5ncsc5c4)CC3)nc12	21.4	5.6	29.1	20.9	50.3*	12.2	21.4
Cc1cccc(NC(=S)N(CCN2CCOCC2)Cc2ccccc2F)c1	-3.3	2.8	15.9	-5.9	42.4*	-4.5	4.7
CC(Sc1nnc(C2CC2)n1Cc1ccccc1)C(=O)N1CCNC1=O (configuration not stated)	4.8	22.6	-4.5	-0.3	-11.4	nt	nt
Brc1cccc(-c2nnc(SCc3ccon3)n2-c2ccccc2)c1	10.1	-38.3	44.6	26.3	40.6*	-6.4	14.7
